This note sets out measurements from PubChem BioAssay (NCATS).

Inconclusive results are not listed. Values without a mark were called inactive. The source made the active and inactive calls. Calls come from the whole dose curve; as a rule, active = well fitted inhibition curve with a large enough effect; inconclusive = small, poorly fitted or top-dose-only effect; inactive = no such curve, though single readings can be large or run the other way.

This experiment concerns the target Retinaldehyde dehydrogenase 3 (Homo sapiens) (UniProt P47895). Briefly: qHTS for Inhibitors of the Aldehyde Dehydrogenase Family (ALDH1A3) Primary screen (AID 2061315).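 Note: plate controls were DMSO vehicle for no effect and reference inhibitor for full effect.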 The following applies: ALDH inhibition qHTS; series mostly up to 56 µM; activity change, negative = inhibition: at the top concentration. A general note: Quantitative high-throughput screening tests each substance at several concentrations.
`CC(C)(C)c1ccc(C(=O)NCC(=O)OC(C(=O)Nc2cc(C(F)(F)F)ccc2Cl)c2ccccc2)cc1` (stereo not given): the “activity change, negative = inhibition” value is 3.03%. As to `CC1(C)CCc2cc(S(=O)(=O)N3CCN(S(=O)(=O)c4c(F)cccc4F)CC3)ccc2O1`, the Potency entry was “inactive”.

As to `FC(F)(F)c1cccc(N2CCN(C(=S)Nc3cccnc3)CC2)c1`, the “activity change, negative = inhibition” value was 9.6%. Consider `O=C(Nc1nnc(-c2ccncc2)s1)Oc1ccc2ccccc2c1`, for which the “activity change, negative = inhibition” value was -11%.

As to `N#Cc1ccc(NS(=O)(=O)c2ccc(NC(=O)Cc3ccc(Cl)c(Cl)c3)cc2)cc1`, the “activity change, negative = inhibition” value is -1.52%. On the same count and under the same terms, the same measure for `O=S(=O)(c1c(F)cccc1F)C1CCN(S(=O)(=O)c2ccc3c(c2)OCCO3)CC1`: 4.77%. `CC(=O)Nc1sc2c(c1C(=O)O)CCNC2`: the “activity change, negative = inhibition” value was -14.6%. `Cc1ccc(S(=O)(=O)N2CCN(c3nc(-c4ccco4)nc4ccccc34)CC2)cc1`: the “activity change, negative = inhibition” value is 20.7%.

As for `CCCn1c(-c2ccc(F)cc2)nc2c(N3CCC(N(C)C)C3)nc(C)nc21` (stereo not given), the “activity change, negative = inhibition” value was 3.46%.

`COc1ccc(C(=O)Nc2nc(-c3ccccc3)cs2)c(NS(=O)(=O)c2ccc(C)cc2)c1`: the “activity change, negative = inhibition” value is 1.8%. The same measure, in the same setting: next, `Cc1ccc(S(=O)(=O)Nc2cccc(C(=O)Nc3nc(-c4ccccc4)cs3)c2)cc1`: -2.03%; `CC(=O)c1ccc(N2CCN(S(=O)(=O)c3ccc4c(c3)CCC(=O)N4)CC2)cc1`: -3.52%; `O=C(Nc1cccc(C(F)(F)F)c1)c1cccs1`: -1.49%. For `C#CCCC(=O)Nc1sc2c(c1-c1nc3ccccc3s1)CCN(C(C)C)C2`, the “activity change, negative = inhibition” value was 4.73%. On to `CCC(=O)NC(c1cccs1)c1cc(Cl)c2cccnc2c1O` (stereo not given), for which the Potency entry was “inactive”. For `Brc1ccc(-c2csc(N3CCCCC3)n2)cc1`, the “activity change, negative = inhibition” value is 12.5%.

Consider `O=C1CCc2cc([S+](=O)([O-])NC3CCOCC3)ccc2N1`, for which the “activity change, negative = inhibition” value is -3.08%.

On to `COC(=O)c1sc2c(c1-c1nc3ccccc3s1)CCNC2`, for which the “activity change, negative = inhibition” value is -4.9%. As for `COc1ccc(NC(=O)c2[nH]c(C)c(C(C)=O)c2C)cc1[S+](=O)([O-])Nc1ccccc1C#N`, the “activity change, negative = inhibition” value is 1.54%.

Turning to `O=c1[nH]c2ccc(S(=O)(=O)N3CCN(S(=O)(=O)c4c(F)cccc4F)CC3)cc2[nH]c1=O`, the “activity change, negative = inhibition” value was 10.8%. Still for that read-out and setting: next, `Cc1ccc(S(=O)(=O)Nc2cnccc2C(=O)Nc2ccc(-c3nn[nH]n3)cc2)cc1`: -6.78%; `Cc1cc(NC(=O)Nc2nnc(-c3cccnc3)s2)ccc1F`: 1.95%; `Cc1cc(C)nc(NC(=S)N2CCN(c3nccc4ccsc34)CC2)c1`: -23.8%. Same read-out and setting: the same measure for `C[C@@H]1O[C@@H](O[C@@H]2[C@@H](O)[C@H](O[C@H]3CC[C@@]4(C)C(CC[C@]5(C)C4CC=C4[C@@H]6CC(C)(C)CC[C@]6(C(=O)O[C@@H]6O[C@H](CO)[C@@H](O)[C@H](O)[C@H]6O)CC[C@]45C)C3(C)C)O[C@H](C(=O)O)[C@H]2O)[C@H](O)[C@H](O)[C@H]1O` (stereo not given in full): 5.88% [at 16.9 µM]. As to `CC(=O)Nc1oc(-c2cccc3ccccc23)nc1C#N`, the “activity change, negative = inhibition” value was 1.5%. In the case of `CCOc1ccccc1-c1nnc2n1N=C(c1ccc(OC)c(OC)c1)CS2`, the “activity change, negative = inhibition” value was 1.1%. On to `COc1ccccc1C1=Nn2c(nnc2-c2cccc(OC)c2OC)SC1`, for which the “activity change, negative = inhibition” value is 2.9%. Regarding `O=C(NCCc1nc2ccccc2[nH]1)C1CCCCC1`, the “activity change, negative = inhibition” value is -2.79%. Consider `Fc1cc(Nc2nc(-c3ccncc3)nc3ccccc23)ccc1-c1cccnc1`, for which the “activity change, negative = inhibition” value was -2.75%. With `O=C(OCC#CCSc1nnc(-c2cccc3ccccc23)o1)C1CCCC1`, the “activity change, negative = inhibition” value was 12.3%.

Turning to `c1ccc(C2Nc3cccc4cccc(c34)N2)cc1`, the “activity change, negative = inhibition” value was -25.3%. `O=C(Nc1ccc(Cl)c(C(F)(F)F)c1)Nc1nnc(-c2ccncc2)s1`: the Potency result is “inactive”.

For the compound `COc1ccccc1C1N=C(Nc2nc3ccccc3o2)NC2=C1C(=O)CCC2` (stereo not given), the “activity change, negative = inhibition” value was 6.86%. `N#CC1=C(NC=NCc2ccccc2)Oc2ccc3ccccc3c2C1c1ccccc1` (stereo not given): the “activity change, negative = inhibition” value was 4.7%. In the case of `CCNC(=O)c1ccc(-c2ccc3ncnc(NCc4nc(C)cs4)c3c2)o1`, the “activity change, negative = inhibition” value was -6.21%. The same measure, in the same setting: the same measure for `CCOc1ccc(C(C)CNC(=O)c2cc3sccc3n2Cc2ccccc2)cc1OCC` (stereo not given): -2.24%; for `O=C(Nc1nc(-c2ccccc2)cs1)c1ccncc1NS(=O)(=O)c1cccc2cccnc12`: 14.2%; for `C[C@@H]1CC[C@]2(C)C(C[C@@H](O)[C@H](O)[C@]23CO3)[C@@]1(C)CCc1ccoc1` (stereo not given in full): 0.456%.

Regarding `CCCn1c(C)nc2c(NC(C)CN(C)C)nc(C)nc21` (stereo not given), the “activity change, negative = inhibition” value is 3.53%. With `O=S1(=O)N=C(Oc2ccccc2-c2ccccc2)c2ccccc21`, the “activity change, negative = inhibition” value was -19%.
